# Data: PubChem BioAssay (EPA / NIEHS)
# The source made the active and inactive calls. How the source made its calls: active means hit-call score of the fitted dose curve at least 0.9, where 1 is the maximum; inactive means score below 0.9.
# Test: ATG_CRE_CIS: Attagene CIS-FACTORIAL HepG2 Assay for human cAMP Responsive Element (CRE) binding protein 3 (AID 2282926)
# Conditions: HepG2 CRE cis-reporter, Attagene multiplexed mRNA; actives raise or lower the signal
# Protocol: ATG_CIS is a cell-based, multiplexed-readout assay that uses HepG2, a human liver cell line, with measurements taken at 24 hours after chemical dosing in a 24-well plate.ATG_CRE_CIS is one of 52 assay component(s) measured or calculated from the ATG_CIS assay. It is designed to make measurements of mRNA induction, a form of inducible reporter, as detected with fluorescence intensity signals by Reverse transcription polymerase chain reaction (RT-PCR) and Capillary electrophoresis technology.Data from the assay component ATG_CRE_CIS was analyzed into 1 assay endpoint. This assay endpoint, ATG_CRE_CIS, was analyzed with bidirectional fitting relative to DMSO as the negative control and baseline of activity. Using a type of inducible reporter, measures of mRNA for gain or loss-of-signal activity can be used to understand the reporter gene at the transcription factor-level as they relate to the gene CREB3. Furthermore, this assay endpoint can be referred to as a primary readout, because this assay has produced multiple assay endpoints where this one serves a reporter gene function. To generalize the intended target to other relatable targets, this assay endpoint is annotated to the dna binding intended target family, where the subfamily is basic leucine zipper.
# Human liver HepG2 cells are transiently transfected with multiple reporter transcription units (MRTUs) in 6-well plates using FuGene 6 reagent (Roche; 3 ml FuGene/1 mg DNA). The MRTU constructs are regulated by a cis-regulating element (promoter). […] A major difference between the CIS and TRANS system is that in CIS activities of endogenous TFs are measured, whereas the TRANS assay evaluates changes in activities of exogenous, chimeric NR-Gal4 proteins. […] At the end of 24 hour incubation, total RNA was isolated using TriZol reagent (Invitrogen). The isolated RNA is then reverse-transcribed using oligo(dT) primer and Mo-MLV reverse transcriptase (Invitrogen) with DNAse I (Ambion) treatment for 30 min. The one-tenth of the produced cDNA was amplified by PCR using Taq DNA polymerase (Invitrogen) and two reporter sequence-specific primers. The PCR products were fluorescently labeled by primer extension with 6-arboxyfluorescein (6-FAM) 5'-labeled reporter sequence-specific primer (2 min at 95 C, 20 s at 68 C and 10 min at 72 C) and these products were digested with 5U of HpaI (New England Biolabs) for 2h at 37 C. The fragments were purified using Qiaquick PCR columns (Qiagen), analyzed on an ABI 3130xL genetic analyzer (Applied Biosystems) with peak positions identified by using a set of X-rhodamine (ROX)-labeled MapMarker1000 molecular weight standards (BioVentures). The raw capillary electrophoresis data was processed using Attagraph software (Attagene).
Compound,outcome,AC50
CC1CCCC1.[C-]#[O+].[C-]#[O+].[C-]#[O+].[Mn],inactive,–
O=[N+]([O-])c1ccc(Cl)cc1,inactive,–
CCCCCCCCCCCC#N,inactive,–
CCOP(=O)(OCC)OCC,inactive,–
C=CC(=O)OCCO,–,116 µM (active)
[CH3][Sn]([Cl])([Cl])[Cl],inactive,–
CC(C)CCCCCCCOC(=O)c1ccccc1C(=O)OCCCCCCCC(C)C,inactive,–
Nc1ccc(Cl)c(Cl)c1,inactive,–
O=C(O)CCl,inactive,–
CCOC(=O)C1OC1(C)c1ccccc1 (stereo not given),inactive,–
CC(=O)c1cc2c(cc1C)C(C)(C)C(C)CC2(C)C (stereo not given),–,72.4 µM (active)
CCCCNP(N)(N)=S,inactive,–
N#CCNCC#N,inactive,–
O=[N+]([O-])c1cc([N+](=O)[O-])c2ccccc2c1,inactive,–
Nc1cc(Cl)cc(Cl)c1,inactive,–
c1cc(OCC2CO2)ccc1Cc1ccc(OCC2CO2)cc1 (stereo not given),–,19.6 µM (active)
C=CC(=O)OC,inactive,–
[Cl][Sb]([Cl])[Cl],inactive,–
CC(C)(C)C(O)C(Oc1ccc(-c2ccccc2)cc1)n1cncn1 (stereo not given),inactive,–
COc1ncc(F)c2nc(S(=O)(=O)Nc3c(F)cccc3F)nn12,inactive,–

Compound,outcome,AC50
O=C(NC(=O)c1c(F)cccc1F)Nc1ccc(Oc2ccc(C(F)(F)F)cc2Cl)cc1F,inactive,–
O=C(O)C(Br)Br,inactive,–
CN(C)N,inactive,–
CCCC=NO,inactive,–
Nc1ccccc1C(=O)Oc1ccc2ccccc2c1,inactive,–
CCC(=O)c1ccc(Cl)cc1,inactive,–
C[C@]12CC[C@H]3[C@@H](CC[C@@]45O[C@@H]4C(O)=C(C#N)C[C@]35C)[C@@H]1CC[C@@H]2O,inactive,–
CCCCCCCCCCCCCCCC[N+](C)(C)C,–,48.9 µM (active)
Nc1ccc(-c2ccc(N)c(N)c2)cc1N,inactive,–
O=[N+]([O-])C=Cc1ccccc1,–,20 µM (active)
CC(=O)C=Cc1ccccc1,inactive,–
c1ccc2c(c1)CCCC2,inactive,–
C=CC(=O)OCCCCOC(=O)C=C,inactive,–
CC(O)CN(CC(C)O)CC(C)O (stereo not given),inactive,–
COC(=O)COc1ccc(Cl)cc1Cl,inactive,–
C=CCO,inactive,–
CC(C)[C@@H](C(=O)O[C@@H](C#N)c1cccc(Oc2ccccc2)c1)c1ccc(Cl)cc1,inactive,–
CCCCOP(=O)(O)OCCCC,inactive,–
Cc1ccc(C)c2ccccc12,inactive,–
CN1C[C@H](C(=O)N[C@]2(C)O[C@@]3(O)[C@@H]4CCCN4C(=O)[C@H](Cc4ccccc4)N3C2=O)C=C2c3cccc4[nH]cc(c34)C[C@H]21,inactive,–
